Measurements taken from the supplement of paper PMC8728848.
Many of the other results were omitted from the sample, so the strongest signals are more common in it than they were.

Assays:
Experiment in all cases: glycan array binding signal (z-score within array); higher = stronger binding
Conditions in all cases: glycan notation: IUPAC condensed, linker removed
Fuc(a1-2)Gal(b1-3)GlcNAc = target: Fuc(a1-2)Gal(b1-3)GlcNAc
How it was run: (§1)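 Arrays were curated from the Consortium for Functional Glycomics database, 3228 in total, and kept only where the protein sequence was available. Binding is expressed as a within-array Z-score. This score was averaged across arrays of the same protein sequence at different concentrations or buffers and across linkers, and negative values can be read as non-binding.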

[1] = target: Fuc(a1-2)Gal(b1-3)GlcNAc(b1-3)Gal(b1-4)Glc
How it was run: as §1

[2] = target: Fuc(a1-2)[GalNAc(a1-3)]Gal(b1-4)GlcNAc(b1-3)Gal(b1-4)GlcNAc
How it was run: as §1

Fuc(a1-3)GlcNAc = target: Fuc(a1-3)GlcNAc
How it was run: as §1

[3] = target: Fuc(a1-3)[Gal3S(b1-4)]GlcNAc6S
How it was run: as §1

Fuc(b1-3)GlcNAc = target: Fuc(b1-3)GlcNAc
How it was run: as §1

[4] = target: Gal(b1-3)[Fuc(a1-4)]GlcNAc(b1-3)Gal(b1-3)[Fuc(a1-4)]GlcNAc
How it was run: as §1

[5] = target: Gal(b1-3)[Fuc(a1-4)]GlcNAc(b1-3)Gal(b1-4)[Fuc(a1-3)]GlcNAc
How it was run: as §1

[6] = target: Gal(b1-4)GlcNAc(b1-2)Man(a1-6)[GlcNAc(b1-2)Man(a1-3)]Man(b1-4)GlcNAc(b1-4)GlcNAc
How it was run: as §1

[7] = target: Gal3S(b1-4)[Fuc(a1-3)]Glc6S
How it was run: as §1

Gal3S4S(b1-4)GlcNAc = target: Gal3S4S(b1-4)GlcNAc
How it was run: as §1

Gal3S6S(b1-4)GlcNAc6S = target: Gal3S6S(b1-4)GlcNAc6S
How it was run: as §1

Gal4S(b1-4)GlcNAc = target: Gal4S(b1-4)GlcNAc
How it was run: as §1

[8] = target: GlcNAc(a1-4)Gal(b1-4)GlcNAc(b1-3)Gal(b1-4)Glc
How it was run: as §1

[9] = target: GlcNAc(a1-4)Gal(b1-4)GlcNAc(b1-3)Gal(b1-4)[Fuc(a1-3)]GlcNAc(b1-3)Gal(b1-4)[Fuc(a1-3)]GlcNAc
How it was run: as §1

[10] = target: GlcNAc(b1-2)Man(a1-3)[GlcNAc(b1-2)Man(a1-6)]Man(b1-4)GlcNAc(b1-4)[Fuc(a1-6)]GlcNAc
How it was run: as §1

[11] = target: GlcNAc(b1-4)GlcNAc(b1-4)GlcNAc(b1-4)GlcNAc(b1-4)GlcNAc(b1-4)GlcNAc
How it was run: as §1

Kdn(a2-3)Gal(b1-3)GlcNAc = target: Kdn(a2-3)Gal(b1-3)GlcNAc
How it was run: as §1

[12] = target: Man(a1-2)Man(a1-3)[Man(a1-2)Man(a1-6)]Man
How it was run: as §1

[13] = target: Man(a1-2)Man(a1-3)[Man(a1-2)Man(a1-6)]Man(a1-6)[Man(a1-2)Man(a1-2)Man(a1-3)]Man(b1-4)GlcNAc(b1-4)GlcNAc
How it was run: as §1

[14] = target: Neu5Ac(a2-3)Gal(b1-3)GalNAc(b1-3)Gal(a1-4)Gal(b1-4)Glc
How it was run: as §1

[15] = target: Neu5Ac(a2-3)Gal(b1-4)GlcNAc
How it was run: as §1

[16] = target: Neu5Ac(a2-3)Gal(b1-4)[Fuc(a1-3)]GlcNAc(b1-6)[Gal(b1-3)]GalNAc
How it was run: as §1

[17] = target: Neu5Ac(a2-3)[GalNAc(b1-4)]Gal(b1-4)Glc
How it was run: as §1

[18] = target: Neu5Ac(a2-3)[GalNAc(b1-4)]Gal(b1-4)GlcNAc(b1-3)GalNAc
How it was run: as §1

Neu5Ac(b2-6)GalNAc = target: Neu5Ac(b2-6)GalNAc
How it was run: as §1

B1: MIC2 (Toxoplasma gondii), S8F9G8 (protein)
chain: MRLQREAVFGLMFACGMWMWPSEVAGGGWSIVDALRKRYDTSRGGDANGVDTSGVEDVIQSESAIGAAEGCTNQLDICFLIDSSGSIGIQNFRLVKQFLHTFLMVLPIGPEEVNNAVVTYSTDVHLQWDLQSPNAVDKQLAAHAVLDMPYKKGSTNTSDGLKACKQILFTGSRPGREHVPKLVIGMTDGESDSDFRTVRAAKEIRELGGIVTVLAVGHYVKHSECRSMCGCSGTSDDDSPCPLYLRADWGQLATAIKPMLKEVCKTLPQDAICSDWSAWSPCSVSCGDGSQIRTRTEVSAPQPGTPTCPDCPAPMGRTCVEQGGLEEIRECSAGVCAVDAGCGVWGEWSAWSASCGNATRKRERTRYNDPPPQGAGRRCENQDPPVLQEQTEEATLAPCITIPPTPPEWAAWSDCTVTCGGGNRHRVRNALPPGLGSQNGESDESLVSKLWPGTDLRQEEACNTSPCPINATCGQFEEWSTCSVSCGGGLKTRSRNPWNEDQQHGGLSCEQQHPGGRTETITCNPQACPVDERPGEWAEWGECSVTCGDGVRERRRGKSLVEAKFGGRTIDQQNEALPEDLKIKNVEYEPCSYPACGASCTYVWSDWNKCVCPMGYQARHAAVKFDYRNKPCDLPTFETKACSCGETNPVPSEGTTPGAPGATGPEQPNQRPLPEGSDENETPTNEEGEQSKKESGSGIAGAIAGGVIGGLILLGAAGGASYHYYLSSSVGSPSAEIEYEADDGATKVVMEEEKETLVPVDDDSDMWME
Question: Which results are given for B1?
Answer: glycan array binding signal (z-score) (Fuc(a1-2)Gal(b1-3)GlcNAc): -0.642; glycan array binding signal (z-score) [1]: -0.779; glycan array binding signal (z-score) [2]: -0.814; glycan array binding signal (z-score) (Fuc(a1-3)GlcNAc): -0.671; glycan array binding signal (z-score) [3]: 3.68; glycan array binding signal (z-score) (Fuc(b1-3)GlcNAc): 0.622; glycan array binding signal (z-score) [4]: -0.718; glycan array binding signal (z-score) [5]: 0.177; glycan array binding signal (z-score) [6]: -0.816; glycan array binding signal (z-score) [7]: 4.19; glycan array binding signal (z-score) (Gal3S4S(b1-4)GlcNAc): 3.35; glycan array binding signal (z-score) (Gal3S6S(b1-4)GlcNAc6S): 3.06; glycan array binding signal (z-score) (Gal4S(b1-4)GlcNAc): -0.874; glycan array binding signal (z-score) [8]: -0.113; glycan array binding signal (z-score) [9]: 3.35; glycan array binding signal (z-score) [10]: 4; glycan array binding signal (z-score) [11]: 0.267; glycan array binding signal (z-score) (Kdn(a2-3)Gal(b1-3)GlcNAc): -0.014; glycan array binding signal (z-score) [12]: -0.278; glycan array binding signal (z-score) [13]: 0.876; glycan array binding signal (z-score) [14]: 0.008; glycan array binding signal (z-score) [15]: 0.221; glycan array binding signal (z-score) [16]: 3.24; glycan array binding signal (z-score) [17]: 0.279; glycan array binding signal (z-score) [18]: 1.93; glycan array binding signal (z-score) (Neu5Ac(b2-6)GalNAc): -0.725
